# Laboratory results: PubChem BioAssay (NCI)
# This is part of a sample that, as a whole, favours compounds with a hit. Of some 83,000 tested, about 20% had one in any assay.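 How to read the values: 0–100, growth inhibition (40 = 60% inhibited); 0, no net growth; -100 to 0, cell death (-40 = 40% of starting cells died; -100 = all dead).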 Values without a mark were called inactive. Activity calls are given as the source filed them. Rule for the calls: active = growth percent below 10; inactive = the rest.
# Legend:
# Assay in all cases: NCI-60 one-dose screen, 48 h (100 = growth as untreated, 0 = no growth, -100 = all killed)
# Conditions in all cases: 10 µM unless noted
# [1] = tested on: RPMI-8226 leukemia
# [2] = tested on: OVCAR-8 ovarian
# [3] = tested on: OVCAR-5 ovarian
# [4] = tested on: OVCAR-4 ovarian
# [5] = tested on: SK-OV-3 ovarian
# [6] = tested on: IGROV1 ovarian
# [7] = tested on: OVCAR-3 ovarian
# [8] = tested on: HS 578T breast
# [9] = tested on: NCI/ADR-RES ovarian
# [10] = tested on: T-47D breast
# [11] = tested on: BT-549 breast
# [12] = tested on: MDA-MB-435 melanoma
# [13] = tested on: SW-620 colon
# [14] = tested on: MCF7 breast
# [15] = tested on: HCT-116 colon
# [16] = tested on: HCC-2998 colon
# [17] = tested on: KM12 colon
SMILES,growth [1],growth [2] [%],growth [3] [%],growth [4] [%],growth [5] [%],growth [6] [%],growth [7],growth [8] [%],growth [9],growth [10],growth [11],growth [12],growth [13] [%],growth [14] [%],growth [15],growth [16] [%],growth [17]
CCCCCCN(CCCCCC)c1ccc(/C=C2/SC(=O)N(c3nc(N4CCCC4)nc(N4CCCC4)n3)C2=O)c(C)c1,42%,66.1,104,51.9,91.3,77.3,63.2%,78.4,71.3%,63.6%,88.1%,75.5%,73.2,54.8,45.5%,41.7,52.9%
O=C(c1ccccc1)c1c(/C=C/c2ccccc2)nc2ccccc2c1/C=C/c1ccc(Br)cc1,104%,102,103,88,96.3,103,89.4%,91.3,102%,95.4%,111%,99.7%,98.3,82.7,87.8%,115,98.7%
C=C(C)[C@@H]1CC=C2c3sc(-c4ccc(C)cc4)nc3C[C@@H](C)[C@]2(C)C1,109%,99.3,101,98.2,97.5,109,104%,100,106%,95.4%,109%,101%,103,96.9,105%,115,101%
O=C1/C(=C\c2cccnc2)SC(=S)N1CCc1ccc(O)cc1,16.7%,62.6,58.8,64,96.4,62.9,35.7%,74.7,47.9%,37.6%,72.2%,22.4%,44.4,30.3,15%,72.1,-3.09% (active)
COC(=O)[C@]12CC[C@@H](C)[C@H](C)[C@@H]1C1=CC[C@@H]3[C@@]4(C)C(C=O)=C[C@@](C)(COC(=O)c5ccco5)[C@@H]4C(=O)C[C@@]3(C)[C@]1(C)CC2,14.6%,24.8,59.4,29.8,33.7,51.8,40.4%,65.3,28.4%,0.38% (active),12.9%,-10.1% (active),31.4,20.4,12.6%,38.9,23.1%
O=C1/C(=C2/C=Nc3ccccc32)N(O)c2ccccc21,38.9%,62.1,78.2,50,98.8,48.1,34.8%,87.7,55.2%,19.5%,78.1%,-95.3% (active),75.4,40.3,49.8%,113,73.1%
Cc1cc(C)c(-c2c(C)cc(C)cc2CBr)c(CBr)c1,50.2%,68.3,97.1,74.1,101,90.3,90.9%,86.6,72.2%,69.8%,79.2%,77%,78.5,67.1,49.4%,103,80.3%
Cc1cc(C(=O)c2ccccc2)c(C)c2c1[nH]c1ccc(Cl)cc12,-0.677% (active),21.9,43.5,43.5,38,19.1,-51% (active),33.2,7.25% (active),63.5%,5.82% (active),-25.4% (active),26.3,13.1,5.1% (active),21.8,0.781% (active)
COc1cccc(-c2nc3sccn3c2-c2ccnc(NCCNS(=O)(=O)c3cccc(Cl)c3)c2)c1,-4.85% (active),21.4,89.6,34,65.6,41.8,48.2%,38.6,22.7%,1.84% (active),18.3%,59.7%,66.5,43.2,40%,64.2,42.8%
N#CC1=C(c2ccc(Br)cc2)NC(SCC(=O)c2ccc(Br)cc2)NC1=O (centres undefined),107%,103,101,101,110,114,102%,97,107%,92.8%,99.1%,103%,101,101,96.5%,106,101%
COC(=O)/C=C1\S/C(=N\NS(=O)(=O)c2ccc(C)cc2)N(c2ccccc2)C1=O,106%,99.8,109,91,111,103,105%,98.9,108%,99.2%,115%,102%,106,94.5,103%,121,101%
Cc1ccccc1NC(=O)N/C(N)=N/c1nc(-c2cccc([N+](=O)[O-])c2)cs1,34.1%,67.3,76.3,56.5,57.2,37.1,26.9%,11.2,2.74% (active),35.7%,51%,-19.7% (active),31.1,22.4,20.6%,39.6,31.2%
Cc1cc(=O)oc2c1ccc1oc(C#N)c(C)c12,88.9%,99.5,92.4,93.1,107,106,98.6%,91.2,96.2%,88.6%,94%,95.5%,95.7,102,89.9%,106,104%
COc1cc(N2C(=O)c3nccnc3C2=O)cc(OC)c1OC,97.6%,104,109,105,103,98.2,120%,104,104%,96.9%,95.2%,107%,104,95.7,103%,–,110%
O=C(NC(CSSCC(NC(=O)c1ccccc1)C(=O)O)C(=O)O)c1ccccc1 (centres undefined),104%,104,105,128,102,96.7,99.6%,96.3,97.3%,99.4%,91.1%,103%,103,117,98.9%,–,97.9%
COc1ccc(C(=O)Nn2c(NCC(=O)N3c4ccccc4Sc4ccccc43)nnc2-c2ccc(O)cc2)cc1,105%,101,89.3,120,105,110,121%,106,97.8%,106%,96.5%,102%,104,111,101%,–,109%
